Assay results published in PubChem BioAssay (Tox21).
Where “and” joins values, the source holds several entries; their conditions need not be identical. Equal values may be shown once. Records with an inconclusive call do not appear. A call without a number means that no potency is given here. A structure can be active in one record and inactive in another. Calls of active or inactive are those of the source. Unless noted, the call rests on the fitted dose curve; in most records, active means well fitted curve in the direction sought with a large enough effect in the repeat runs; inconclusive means weak or mixed curves; inactive means no such curve, though single readings can be large; an effect the other way counts as inactive or inconclusive.

Legend:
[1] = qHTS assay to identify small molecule agonists of the androgen receptor (AR) signaling pathway in the presence of an antagonist - cell viability counter screen (AID 1259379); settings: MDA-kb2 viability, CellTiter-Fluor, 16 h; series mostly up to 92.4 µM;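 further: MDA-kb2 human breast cancer cells carrying an MMTV luciferase reporter; nearly all actives have a fitted effect of over 25% in size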
Outline: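 Cytotoxicity is assessed by CellTiter-Fluor in MDA-kb2 cells carrying an MMTV-driven luciferase reporter. Cells receive 3.0uM nilutamide plus compounds at 15 concentrations and incubate 16 hr at 37C without CO2 before fluorescence reading.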

[2] = qHTS assay to identify small molecule agonists of the estrogen receptor beta (ER-beta) signaling pathway - cell viability counter screen (AID 1259380); settings: ER-beta-bla HEK293T viability, CellTiter-Glo luminescence, 16 h; series mostly up to 92.4 µM; further: nearly all actives have a fitted effect of over 30% in size; further: potency means the concentration at half of the fitted maximal effect
Outline: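 Cytotoxicity is measured in parallel with the reporter screen: after 16 hr compound exposure at 37C and a 2 hr LiveBLAzer step, CellTiter-Glo is added to the same ER-beta-UAS-bla HEK293T wells and luminescence read after 30 min.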

[3] = biological target: Androgen receptor (Homo sapiens) (UniProt P10275); assay: qHTS assay to identify small molecule agonists of the androgen receptor (AR) signaling pathway in the presence of an antagonist (AID 1259381; calls by dose curve; further: nearly all actives have a fitted effect of over 15% in size); settings: MDA-kb2 MMTV-luciferase, AR agonist + nilutamide, 16 h; series mostly up to 92.4 µM
Chain of Androgen receptor (Homo sapiens) (P10275 whole entry, looked up): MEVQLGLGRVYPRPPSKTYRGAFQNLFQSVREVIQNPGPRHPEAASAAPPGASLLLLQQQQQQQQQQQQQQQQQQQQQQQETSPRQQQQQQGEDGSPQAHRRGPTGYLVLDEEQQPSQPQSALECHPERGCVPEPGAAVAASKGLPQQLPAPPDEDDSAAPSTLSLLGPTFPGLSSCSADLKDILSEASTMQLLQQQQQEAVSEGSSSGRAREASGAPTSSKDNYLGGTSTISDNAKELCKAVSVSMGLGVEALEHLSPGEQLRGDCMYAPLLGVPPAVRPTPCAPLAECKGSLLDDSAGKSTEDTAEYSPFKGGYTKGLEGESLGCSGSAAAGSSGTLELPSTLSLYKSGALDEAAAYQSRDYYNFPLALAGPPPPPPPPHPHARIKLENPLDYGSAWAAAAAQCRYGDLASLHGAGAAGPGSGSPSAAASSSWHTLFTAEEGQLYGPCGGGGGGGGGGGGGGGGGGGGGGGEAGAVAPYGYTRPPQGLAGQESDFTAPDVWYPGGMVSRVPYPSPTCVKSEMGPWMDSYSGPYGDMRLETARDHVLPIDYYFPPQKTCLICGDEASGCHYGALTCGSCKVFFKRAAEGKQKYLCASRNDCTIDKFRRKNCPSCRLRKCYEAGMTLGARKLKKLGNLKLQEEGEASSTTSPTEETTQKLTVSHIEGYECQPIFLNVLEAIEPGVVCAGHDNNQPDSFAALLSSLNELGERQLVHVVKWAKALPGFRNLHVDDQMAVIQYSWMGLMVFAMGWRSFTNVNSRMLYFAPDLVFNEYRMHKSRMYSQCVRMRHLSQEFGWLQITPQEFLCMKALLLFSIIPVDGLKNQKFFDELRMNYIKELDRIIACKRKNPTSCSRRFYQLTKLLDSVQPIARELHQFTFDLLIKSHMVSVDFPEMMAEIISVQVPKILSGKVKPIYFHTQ
Outline: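 Agonist-mode confirmation screen: human MDA-kb2 cells stably expressing luciferase under an MMTV promoter bearing AR and GR response elements, co-treated with 3.0uM nilutamide (final). Luminescence measured after 16hr compound incubation.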

[4] = qHTS assay to identify small molecule antagonists of the estrogen receptor beta (ER-beta) signaling pathway - cell viability counter screen (AID 1259382); settings: ER-beta-UAS-bla HEK293T viability, CellTiter-Glo luminescence, 16 h; series mostly up to 92.4 µM; further: nearly all actives have a fitted effect of over 55% in size; further: potency means the concentration at half of the fitted maximal effect
Outline: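 Cytotoxicity counter screen multiplexed with the beta-lactamase antagonist assay: GripTite HEK293T ER-beta-bla cells were treated 16 hr with test chemicals in the presence of 1nM 17-beta-estradiol, and viability was measured by CellTiter-Glo.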

[5] = biological target: Estrogen receptor (Homo sapiens) (UniProt P03372); assay: qHTS assay to identify small molecule agonists of the estrogen receptor alpha (ER-alpha) signaling pathway in the presence of an antagonist (AID 1259383; calls by dose curve; further: nearly all actives have a fitted effect of over 15% in size; further: potency means the concentration at half of the fitted maximal effect; on activation: top concentration of the series differs between compounds); settings: VM7Luc4E2 cells, ERE-luciferase, +ICI-182,780, 22 h; series mostly up to 92.4 µM
Chain of Estrogen receptor (Homo sapiens) (P03372 whole entry, looked up): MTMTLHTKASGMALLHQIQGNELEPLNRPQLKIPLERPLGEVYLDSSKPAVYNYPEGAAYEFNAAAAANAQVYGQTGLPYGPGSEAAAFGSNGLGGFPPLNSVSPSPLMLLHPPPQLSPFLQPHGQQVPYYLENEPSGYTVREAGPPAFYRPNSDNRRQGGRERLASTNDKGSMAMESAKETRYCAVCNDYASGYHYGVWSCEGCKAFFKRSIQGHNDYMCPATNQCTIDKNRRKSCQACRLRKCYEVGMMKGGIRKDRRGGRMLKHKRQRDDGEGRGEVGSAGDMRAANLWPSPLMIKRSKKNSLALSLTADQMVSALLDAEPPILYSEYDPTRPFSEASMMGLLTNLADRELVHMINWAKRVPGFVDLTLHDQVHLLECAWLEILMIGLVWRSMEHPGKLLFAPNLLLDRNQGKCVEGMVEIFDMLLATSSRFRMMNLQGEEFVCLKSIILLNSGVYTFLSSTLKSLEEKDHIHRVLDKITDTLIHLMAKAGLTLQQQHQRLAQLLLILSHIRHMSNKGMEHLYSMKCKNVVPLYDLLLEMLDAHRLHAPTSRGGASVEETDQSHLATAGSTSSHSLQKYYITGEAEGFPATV
Outline: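 Agonist-mode confirmation in the presence of the ER antagonist ICI-182,780 at 10.0nM final. Breast-derived VM7Luc4E2 reporter cells were exposed to compounds for 22hr, and ERE-driven luciferase was quantified by luminescence.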

[6] = qHTS assay to identify small molecule agonists or antagonists of the thyroid stimulating hormone receptor (TSHR) signaling pathway - wild type cell line counter screen (AID 1259384; calls by dose curve); settings: HEK293 wild type, cAMP HTRF counter-screen; series mostly up to 92.4 µM
Outline: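 Counter screen in untransfected Hek293: compounds (15-point titration, triplicate) plus phosphodiesterase inhibitor Ro20-1724 added after 18 h plating; 30 min RT. Intracellular cAMP via competitive d2/cryptate immunoassay, 1 h incubation.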

[7] = biological target: Thyrotropin receptor (Homo sapiens) (UniProt P16473); assay: qHTS assay to identify small molecule antagonists of the thyroid stimulating hormone receptor (TSHR) signaling pathway (AID 1259385; calls by dose curve; further: nearly all actives have a fitted effect of over 20% in size); settings: TSHR-HEK293 cAMP HTRF, TSH-stimulated antagonist mode; series mostly up to 92.4 µM
Chain of Thyrotropin receptor (Homo sapiens) (P16473 whole entry, looked up): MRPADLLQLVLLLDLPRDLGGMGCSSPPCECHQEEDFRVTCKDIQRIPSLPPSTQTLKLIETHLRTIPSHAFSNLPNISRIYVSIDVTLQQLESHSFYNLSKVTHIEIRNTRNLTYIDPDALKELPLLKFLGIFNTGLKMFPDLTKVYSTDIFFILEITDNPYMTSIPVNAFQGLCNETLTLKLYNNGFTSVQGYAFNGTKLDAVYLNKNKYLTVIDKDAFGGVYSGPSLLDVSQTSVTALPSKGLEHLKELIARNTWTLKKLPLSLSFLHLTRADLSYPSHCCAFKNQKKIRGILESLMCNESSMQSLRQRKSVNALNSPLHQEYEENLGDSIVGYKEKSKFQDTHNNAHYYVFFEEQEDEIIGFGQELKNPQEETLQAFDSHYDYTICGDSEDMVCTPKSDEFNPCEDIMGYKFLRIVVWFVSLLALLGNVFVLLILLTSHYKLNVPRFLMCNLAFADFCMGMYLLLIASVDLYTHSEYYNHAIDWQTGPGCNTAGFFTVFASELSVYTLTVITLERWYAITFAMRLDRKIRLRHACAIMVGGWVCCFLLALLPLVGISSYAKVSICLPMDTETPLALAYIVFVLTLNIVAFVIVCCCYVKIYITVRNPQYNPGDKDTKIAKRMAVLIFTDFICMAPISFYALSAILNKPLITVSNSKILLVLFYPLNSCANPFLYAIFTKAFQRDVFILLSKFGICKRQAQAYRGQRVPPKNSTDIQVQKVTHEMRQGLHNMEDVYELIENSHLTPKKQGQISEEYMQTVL
Outline: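 Antagonist mode: compound-treated TSHR-expressing HEK293 cells were stimulated with 1.5 ng/mL TSH (final) in presence of Ro20-1724 for 30 min at RT. HTRF cAMP detection after 1 h; each compound tested at 15 concentrations, triplicate.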

[8] = qHTS assay to identify small molecule agonists of the estrogen receptor alpha (ER-alpha) signaling pathway in the presence of an antagonist - cell viability counter screen (AID 1259386); settings: VM7Luc4E2 viability, CellTiter-Fluor fluorescence, 22 h; series mostly up to 92.4 µM;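 further: cells exposed to compounds for 22 h at 37 °C before the viability read; nearly all actives have a fitted effect of over 30% in size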
Outline: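 Cytotoxicity was measured in parallel with the ERE-luciferase agonist screen, in the same wells. The cells were VM7Luc4E2, which endogenously express ER-alpha, and treatment was with compounds plus 10.0nM ICI-182,780 for 22hr.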

[9] = biological target: Progesterone receptor (Homo sapiens) (UniProt P06401); assay: qHTS assay to identify small molecule agonists of the progesterone receptor (PR) signaling pathway (AID 1346784; calls by dose curve; further: nearly all actives have a fitted effect of over 30% in size); settings: PR-UAS-bla HEK293T, beta-lactamase FRET ratio, 16 h; series mostly up to 92.4 µM
Chain of Progesterone receptor (Homo sapiens) (P06401 whole entry, looked up): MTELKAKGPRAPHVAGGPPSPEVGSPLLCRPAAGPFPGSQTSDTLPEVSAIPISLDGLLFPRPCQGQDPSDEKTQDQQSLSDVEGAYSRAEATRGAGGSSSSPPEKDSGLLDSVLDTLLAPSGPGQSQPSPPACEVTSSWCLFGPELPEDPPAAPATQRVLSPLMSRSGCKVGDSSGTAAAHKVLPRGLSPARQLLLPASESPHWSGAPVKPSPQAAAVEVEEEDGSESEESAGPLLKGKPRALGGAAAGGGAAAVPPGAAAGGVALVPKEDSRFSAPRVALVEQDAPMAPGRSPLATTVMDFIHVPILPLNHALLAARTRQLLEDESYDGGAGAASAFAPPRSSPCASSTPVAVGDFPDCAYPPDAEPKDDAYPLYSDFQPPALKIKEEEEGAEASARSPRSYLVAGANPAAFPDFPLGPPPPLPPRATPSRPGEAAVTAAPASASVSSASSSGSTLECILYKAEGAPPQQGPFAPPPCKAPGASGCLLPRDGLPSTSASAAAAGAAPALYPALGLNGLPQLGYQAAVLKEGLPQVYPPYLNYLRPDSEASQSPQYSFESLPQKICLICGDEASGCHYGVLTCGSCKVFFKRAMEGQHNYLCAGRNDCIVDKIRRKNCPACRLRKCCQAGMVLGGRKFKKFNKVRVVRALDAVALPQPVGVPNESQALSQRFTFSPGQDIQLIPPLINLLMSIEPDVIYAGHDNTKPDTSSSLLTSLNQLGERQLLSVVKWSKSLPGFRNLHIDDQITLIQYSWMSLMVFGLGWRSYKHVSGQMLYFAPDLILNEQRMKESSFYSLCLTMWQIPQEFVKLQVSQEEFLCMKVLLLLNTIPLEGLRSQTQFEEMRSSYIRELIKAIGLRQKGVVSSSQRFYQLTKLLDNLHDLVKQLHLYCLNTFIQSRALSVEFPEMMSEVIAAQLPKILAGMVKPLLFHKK
Outline: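 Cells (PR-UAS-bla HEK 293T, GripTite) were plated in assay medium containing 2% charcoal-stripped FBS and incubated 6 hr. Test compounds in DMSO were added for 16 hr at 37C. FRET substrate was then loaded for 2 hr at room temperature before fluorescence reading.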

[10] = biological target: Progesterone receptor (Homo sapiens) (UniProt P06401); assay: qHTS assay to identify small molecule antagonists of the progesterone receptor (PR) signaling pathway (AID 1346795; active means well fitted inhibition curve with a large enough effect in the signal ratio in the repeat runs, not every such curve was filed as active; the % refers to the signal ratio; further: potency means the concentration at half of the fitted maximal effect); settings: PR-UAS-bla HEK293T, beta-lactamase FRET ratio, 16 h; series mostly up to 92.4 µM
Outline: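 Antagonist mode: compounds tested against 1 nM (final) promegestone stimulation in HEK293T cells expressing PR-UAS-bla reporter, 16 hr at 37C, 5% CO2; beta-lactamase activity detected via B/G FRET substrate after 2 hr at room temperature.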

[11] = qHTS assay to identify small molecule antagonists of the progesterone receptor (PR) signaling pathway - cell viability counter screen (AID 1346798); settings: PR-UAS-bla HEK293T viability, CellTiter-Glo luminescence, 16 h; series mostly up to 92.4 µM; further: nearly all actives have a fitted effect of over 50% in size
Outline: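 Counter screen for cytotoxicity: viability of PR-UAS-bla HEK293T cells was measured with CellTiter-Glo luminescence following 16 hr compound exposure in the presence of R5020.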

[12] = qHTS assay to identify small molecule agonists of the progesterone receptor (PR) signaling pathway - cell viability counter screen (AID 1346799; calls by dose curve; further: nearly all actives have a fitted effect of over 45% in size; further: potency means the concentration at half of the fitted maximal effect); settings: PR-UAS-bla HEK293T viability, CellTiter-Glo luminescence, 16 h; series mostly up to 92.4 µM
Outline: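 Cells (PR-UAS-bla HEK293T) are plated at 3,000/well in 2% charcoal-stripped FBS medium, rested 6 hr, dosed and incubated 16 hr at 37C. CellTiter-Glo is then added and luminescence measured after 30 min at room temperature.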

[13] = qHTS assay to identify small molecule antagonists of the TGF-beta/Smad signaling pathway - cell viability counter screen (AID 1346824); settings: SBE-bla HEK293T viability, CellTiter-Glo luminescence; series mostly up to 76.8 µM; further: nearly all actives have a fitted effect of over 50% in size
Outline: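 Cytotoxicity counter-screen run in the same wells as the beta-lactamase Smad reporter read: CellTiter-Glo luminescence after 30 min at room temperature. HEK 293T SBE-bla cells had 5 hr compound exposure at 37 C with TGF-beta1 (0.25 ng/mL stock).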

[14] = qHTS assay to identify small molecule agonists of the TGF-beta/Smad signaling pathway (AID 1346859; active means well fitted activation curve with a large enough effect in the signal ratio in the repeat runs, not every such curve was filed as active; the % refers to the signal ratio); settings: SBE-bla HEK293T, TGF-beta/Smad beta-lactamase reporter, 5 h; series mostly up to 76.8 µM
Outline: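 Reporter line: HEK 293T with stably integrated SBE-controlled beta-lactamase. Compound exposure lasts 5 hr at 37 C and 5% CO2; substrate loading follows for 2 hr at room temperature, with emission read at 460 and 530 nm.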

[15] = Human pregnane X receptor (PXR) small molecule agonists, qHTS cell viability counter screen (AID 1346977); settings: PXR-Luc HepG2 viability, CellTiter-Fluor, 24 h; series mostly up to 92.4 µM; further: nearly all actives have a fitted effect of over 50% in size; further: potency means the concentration at half of the fitted maximal effect
Outline: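 Cytotoxicity counter screen run in the same wells as the PXR luciferase assay, using PXR-Luc HepG2 cells in charcoal-stripped serum medium. Viability: CellTiter-Fluor fluorescence after 24hr compound treatment.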

[16] = qHTS assay to identify small molecule agonists of the TGF-beta/Smad signaling pathway - cell viability counter screen (AID 1346829); settings: SBE-bla HEK293T viability, CellTiter-Glo luminescence, 5 h; series mostly up to 76.8 µM; further: top concentration of the series differs between compounds; nearly all actives have a fitted effect of over 45% in size
Outline: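 Cytotoxicity counter screen: CellTiter-Glo luminescence (30 min, room temperature) measured in the SBE-bla HEK 293T reporter wells after 5 hr compound treatment at 37 C and the 2 hr substrate step.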

[17] = biological target: Thyrotropin-releasing hormone receptor (Homo sapiens) (UniProt P34981); assay: qHTS assay to identify small molecule antagonists of the thyrotropin-releasing hormone receptor (TRHR) signaling pathway (AID 1346877; active means well fitted inhibition curve with a large enough effect in the repeat runs, not every such curve was filed as active); settings: TRHR-HEK293, TRH-induced calcium fluorescence, antagonist mode; series mostly up to 51.3 µM
Chain of Thyrotropin-releasing hormone receptor (Homo sapiens) (P34981 whole entry, looked up): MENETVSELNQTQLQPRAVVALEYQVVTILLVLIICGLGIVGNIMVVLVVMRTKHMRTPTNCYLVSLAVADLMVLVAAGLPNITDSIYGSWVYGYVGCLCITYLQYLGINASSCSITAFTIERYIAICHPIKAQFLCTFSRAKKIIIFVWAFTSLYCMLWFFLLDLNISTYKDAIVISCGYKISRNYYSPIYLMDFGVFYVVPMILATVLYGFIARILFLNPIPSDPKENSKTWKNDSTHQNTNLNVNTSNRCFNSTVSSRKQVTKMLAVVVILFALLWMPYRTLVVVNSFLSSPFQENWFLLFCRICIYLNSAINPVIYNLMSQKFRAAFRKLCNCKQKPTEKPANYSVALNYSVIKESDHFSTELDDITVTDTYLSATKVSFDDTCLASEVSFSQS
Outline: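 Antagonism is measured as suppression of the calcium response to 1 nM TRH in TRHR-HEK293 cells that have been dye-loaded for 2 h at 37 °C after overnight plating. Each compound is tested at 15 concentrations in triplicate.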

[18] = biological target: Thyrotropin-releasing hormone receptor (Homo sapiens) (UniProt P34981); assay: qHTS assay to identify small molecule agonists of the thyrotropin-releasing hormone receptor (TRHR) signaling pathway (AID 1346891; calls by dose curve;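 further: HEK293 cells expressing TRHR with calcium dye readout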); settings: TRHR-HEK293 calcium fluorescence, agonist mode; series mostly up to 57.6 µM
Outline: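 Cells: TRHR-Hek293, seeded and incubated 18 h. Dye loading: 2 h at 37 °C. Compound added from DMSO stock by pin tool. Read-out: kinetic calcium fluorescence over 3 min.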

[19] = biological target: Estrogen receptor beta (Homo sapiens) (UniProt Q92731); assay: qHTS assay to identify small molecule antagonists of the estrogen receptor beta (ER-beta) signaling pathway (AID 1259378; active means well fitted inhibition curve with a large enough effect in the signal ratio in the repeat runs, not every such curve was filed as active; the % refers to the signal ratio; further: potency means the concentration at half of the fitted maximal effect); settings: ER-beta-UAS-bla HEK293T, beta-lactamase FRET ratio, 16 h; series mostly up to 92.4 µM
Chain of Estrogen receptor beta (Homo sapiens) (Q92731 whole entry, looked up): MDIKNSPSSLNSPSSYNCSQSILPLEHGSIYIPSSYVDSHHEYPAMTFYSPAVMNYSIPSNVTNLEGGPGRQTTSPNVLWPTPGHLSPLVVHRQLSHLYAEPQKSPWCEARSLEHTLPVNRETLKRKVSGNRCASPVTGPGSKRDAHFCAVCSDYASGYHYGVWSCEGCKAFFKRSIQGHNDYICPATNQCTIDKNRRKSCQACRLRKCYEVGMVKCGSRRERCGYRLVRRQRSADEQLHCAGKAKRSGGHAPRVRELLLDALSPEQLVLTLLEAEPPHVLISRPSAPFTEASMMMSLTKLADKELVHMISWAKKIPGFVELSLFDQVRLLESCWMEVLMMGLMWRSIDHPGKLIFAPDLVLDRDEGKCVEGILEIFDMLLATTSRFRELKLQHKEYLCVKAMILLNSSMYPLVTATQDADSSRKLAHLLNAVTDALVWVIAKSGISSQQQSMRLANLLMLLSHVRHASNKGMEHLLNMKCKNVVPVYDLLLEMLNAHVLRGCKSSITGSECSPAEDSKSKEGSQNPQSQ
Outline: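 Antagonist mode: compounds added to beta-lactamase reporter HEK293T ER-beta-UAS cells stimulated with E2 (1nM final), 16 hr at 37C. LiveBLAzer B/G FRET substrate, 2 hours room temperature, fluorescence read-out.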

Compound | Potency [1] | Potency [2] | Potency [3] | Potency [4] | Potency [5] | Potency [6] | Potency [7] | Potency [8] | Potency [9] | Potency [10] | Potency [11] | Potency [12] | Potency [13] | outcome [14] | Potency [15] | Potency [16] | Potency [17] | Potency [18] | Potency [19]
CCC(C)(Oc1ccc(C2(c3ccc(OC(C)(CC)C(=O)O)cc3)CCCCC2)cc1)C(=O)O (stereo not given) | inactive | inactive | inactive | inactive | inactive | inactive | inactive | inactive | inactive | inactive | inactive | inactive | inactive | inactive | inactive | – | – | – | –
Cc1ccc(-c2cc(C(F)(F)F)nn2-c2ccc(S(N)(=O)=O)cc2)cc1 | inactive | 60.9 µM (active) and 34.4 µM (active) and inactive | inactive | 61.1 µM (active) and inactive | inactive | inactive | inactive | inactive | inactive | – | inactive | 76.6 µM (active) and inactive | inactive | inactive | 60.9 µM (active) and inactive | inactive | inactive | inactive | –
CC(=O)CC(C)=O | inactive | inactive | – | inactive | inactive | – | inactive | inactive | inactive | inactive | – | inactive | inactive | inactive | inactive | inactive | inactive | inactive | –
O=C(OCc1ccccc1)c1ccc(O)cc1 | inactive | inactive | – | inactive | 30.6 µM (active) and 29.8 µM (active) | inactive | inactive | inactive | inactive | 34.4 µM (active) and 26.6 µM (active) | inactive | inactive | inactive | inactive | inactive | inactive | inactive | inactive | 19.3 µM (active)
